# Targets with a hit are over-represented here; the source holds about 7,900 in all. About 0.6% of all pairs of compound and target were hits. A number with no mark means an inactive call.
# Assays:
# Experiment in all cases: log2 fold change, soluble protein after heating vs DMSO (PISA); higher = thermal stabilisation; K562 cells, 10 uM, 30 min; active = over 0.2 and 3.5 SD of the protein, either way, in both replicates (recomputed)
# [1] = compound: CS(=O)(=O)c1ccc(-c2cnc(N)c(C(=O)Nc3ccccc3)n2)cc1
# Outline: (§1)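 Thermal stability values are relative to control samples and come from duplicates. They are expressed as log2 fold changes. For measurement, K562 cells (2×10^6 cells/mL) received 10 μM compound for 30 min, and aliquots were heated for 3 min over 48°C-58°C, pooled, and extracted at 4°C in PBS with 0.5% NP-40. Soluble protein, the supernatant after 21,000xg for 90 min, was quantified by TMTpro 16plex LC-MS/MS with equalised channel sums.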
# crizotinib = compound: C[C@@H](Oc1cc(-c2cnn(C3CCNCC3)c2)cnc1N)c1c(Cl)ccc(F)c1Cl [crizotinib]
# Outline: as §1
# [2] = compound: C[C@@H]1COCCN1C2=NC(=NC(=C2)C3(CC3)S(=O)(=O)C)C4=C5C=CNC5=CC=C4
# Outline: as §1
# [3] = compound: C[C@H](C1=CC=C(C=C1)C(=O)NC2=C3C=CNC3=NC=C2)N
# Outline: as §1
# duvelisib = compound: C[C@H](Nc1ncnc2nc[nH]c12)c1cc2cccc(Cl)c2c(=O)n1-c1ccccc1 [duvelisib]
# Outline: as §1
# gandotinib = compound: Cc1cc(Nc2cc(CN3CCOCC3)c3nc(C)c(Cc4ccc(Cl)cc4F)n3n2)n[nH]1 [gandotinib]
# Outline: as §1
# tozasertib = compound: Cc1cc(Nc2cc(N3CCN(C)CC3)nc(Sc3ccc(NC(=O)C4CC4)cc3)n2)n[nH]1 [tozasertib]
# Outline: as §1
# [4] = compound: Cc1cc(SCc2sc(-c3ccc(C(F)(F)F)cc3)nc2C)ccc1OCC(=O)O
# Outline: as §1
# doramapimod = compound: Cc1ccc(-n2nc(C(C)(C)C)cc2NC(=O)Nc2ccc(OCCN3CCOCC3)c3ccccc23)cc1 [doramapimod]
# Outline: as §1
# ispinesib = compound: Cc1ccc(C(=O)N(CCCN)[C@@H](c2nc3cc(Cl)ccc3c(=O)n2Cc2ccccc2)C(C)C)cc1 [ispinesib]
# Outline: as §1
# bafetinib = compound: Cc1ccc(NC(=O)c2ccc(CN3CC[C@H](N(C)C)C3)c(C(F)(F)F)c2)cc1Nc1nccc(-c2cncnc2)n1 [bafetinib]
# Outline: as §1
# [5] = compound: Cc1cccc(CC(=O)N2CCc3c2ccc(-c2cn(C)c4ncnc(N)c24)c3F)n1
# Outline: as §1
# nilotinib = compound: Cc1cn(-c2cc(NC(=O)c3ccc(C)c(Nc4nccc(-c5cccnc5)n4)c3)cc(C(F)(F)F)c2)cn1 [nilotinib]
# Outline: as §1
# [6] = compound: Cc1nc(Nc2n[nH]c3c2CN(C(=O)N[C@H](CN(C)C)c2ccccc2)C3(C)C)c2sccc2n1
# Outline: as §1
# dasatinib = compound: Cc1nc(Nc2ncc(C(=O)Nc3c(C)cccc3Cl)s2)cc(N2CCN(CCO)CC2)n1 [dasatinib]
# Outline: as §1
# [7] = compound: Cc1ncc(-c2ccnc(Nc3ccc(S(C)(=O)=O)cc3)n2)n1C(C)C
# Outline: as §1
# [8] = compound: Cn1cc(-c2ccc3c(c2)CCN3C(=O)Cc2cccc(C(F)(F)F)c2)c2c(N)ncnc21
# Outline: as §1
# [9] = compound: Cn1cc(-c2ccc3nnc(C(F)(F)c4ccc5ncccc5c4)n3n2)cn1
# Outline: as §1
# tipifarnib = compound: Cn1cncc1[C@@](N)(c1ccc(Cl)cc1)c1ccc2c(c1)c(-c1cccc(Cl)c1)cc(=O)n2C [tipifarnib]
# Outline: as §1
# mubritinib = compound: FC(F)(F)c1ccc(/C=C/c2nc(COc3ccc(CCCCn4ccnn4)cc3)co2)cc1 [mubritinib]
# Outline: as §1
# UniProt Q16891, sequence (Q16891 whole entry, looked up): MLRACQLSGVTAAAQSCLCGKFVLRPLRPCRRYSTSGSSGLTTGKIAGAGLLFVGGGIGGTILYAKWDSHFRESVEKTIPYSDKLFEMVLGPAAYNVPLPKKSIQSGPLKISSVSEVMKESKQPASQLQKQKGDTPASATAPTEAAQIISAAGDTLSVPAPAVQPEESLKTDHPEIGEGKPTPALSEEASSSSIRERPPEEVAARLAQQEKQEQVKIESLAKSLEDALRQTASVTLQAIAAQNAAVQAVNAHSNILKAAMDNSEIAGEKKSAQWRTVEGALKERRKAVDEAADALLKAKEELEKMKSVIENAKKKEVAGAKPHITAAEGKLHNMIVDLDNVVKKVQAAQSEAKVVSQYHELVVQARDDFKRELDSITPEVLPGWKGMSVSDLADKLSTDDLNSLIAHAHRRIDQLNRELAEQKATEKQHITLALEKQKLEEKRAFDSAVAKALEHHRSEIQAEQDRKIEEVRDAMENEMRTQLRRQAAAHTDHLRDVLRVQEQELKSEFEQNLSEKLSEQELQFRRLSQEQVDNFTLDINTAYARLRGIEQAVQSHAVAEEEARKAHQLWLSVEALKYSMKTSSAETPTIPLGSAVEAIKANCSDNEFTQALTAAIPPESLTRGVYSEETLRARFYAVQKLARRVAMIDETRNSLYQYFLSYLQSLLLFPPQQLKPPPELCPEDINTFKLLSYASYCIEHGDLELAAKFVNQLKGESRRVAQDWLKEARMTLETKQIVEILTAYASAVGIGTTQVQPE
# UniProt Q9Y2U8, sequence (Q9Y2U8 whole entry, looked up): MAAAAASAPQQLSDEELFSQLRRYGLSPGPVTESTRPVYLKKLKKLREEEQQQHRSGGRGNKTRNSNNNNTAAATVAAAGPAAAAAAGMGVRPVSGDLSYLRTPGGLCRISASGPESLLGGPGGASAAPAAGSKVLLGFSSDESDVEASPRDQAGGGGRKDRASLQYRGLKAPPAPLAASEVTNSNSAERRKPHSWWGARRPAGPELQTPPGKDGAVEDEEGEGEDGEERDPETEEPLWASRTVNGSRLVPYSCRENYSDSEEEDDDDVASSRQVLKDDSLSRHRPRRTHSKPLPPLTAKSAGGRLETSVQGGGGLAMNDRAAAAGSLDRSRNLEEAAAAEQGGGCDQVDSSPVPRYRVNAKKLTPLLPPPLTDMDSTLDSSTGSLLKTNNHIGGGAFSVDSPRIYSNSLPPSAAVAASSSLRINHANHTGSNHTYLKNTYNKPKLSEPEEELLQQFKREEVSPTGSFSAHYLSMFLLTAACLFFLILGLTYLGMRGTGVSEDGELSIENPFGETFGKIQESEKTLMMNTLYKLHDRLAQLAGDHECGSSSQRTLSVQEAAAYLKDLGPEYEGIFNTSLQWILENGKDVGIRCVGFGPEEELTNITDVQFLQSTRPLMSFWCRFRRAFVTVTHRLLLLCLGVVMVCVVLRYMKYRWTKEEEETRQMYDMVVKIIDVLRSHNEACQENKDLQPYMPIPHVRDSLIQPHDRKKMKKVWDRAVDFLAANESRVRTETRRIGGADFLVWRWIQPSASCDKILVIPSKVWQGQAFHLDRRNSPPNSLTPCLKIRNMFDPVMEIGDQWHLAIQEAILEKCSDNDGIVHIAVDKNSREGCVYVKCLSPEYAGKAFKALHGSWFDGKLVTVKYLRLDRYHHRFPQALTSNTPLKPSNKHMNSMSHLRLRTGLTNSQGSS
# UniProt Q96PC5, sequence (Q96PC5 whole entry, looked up): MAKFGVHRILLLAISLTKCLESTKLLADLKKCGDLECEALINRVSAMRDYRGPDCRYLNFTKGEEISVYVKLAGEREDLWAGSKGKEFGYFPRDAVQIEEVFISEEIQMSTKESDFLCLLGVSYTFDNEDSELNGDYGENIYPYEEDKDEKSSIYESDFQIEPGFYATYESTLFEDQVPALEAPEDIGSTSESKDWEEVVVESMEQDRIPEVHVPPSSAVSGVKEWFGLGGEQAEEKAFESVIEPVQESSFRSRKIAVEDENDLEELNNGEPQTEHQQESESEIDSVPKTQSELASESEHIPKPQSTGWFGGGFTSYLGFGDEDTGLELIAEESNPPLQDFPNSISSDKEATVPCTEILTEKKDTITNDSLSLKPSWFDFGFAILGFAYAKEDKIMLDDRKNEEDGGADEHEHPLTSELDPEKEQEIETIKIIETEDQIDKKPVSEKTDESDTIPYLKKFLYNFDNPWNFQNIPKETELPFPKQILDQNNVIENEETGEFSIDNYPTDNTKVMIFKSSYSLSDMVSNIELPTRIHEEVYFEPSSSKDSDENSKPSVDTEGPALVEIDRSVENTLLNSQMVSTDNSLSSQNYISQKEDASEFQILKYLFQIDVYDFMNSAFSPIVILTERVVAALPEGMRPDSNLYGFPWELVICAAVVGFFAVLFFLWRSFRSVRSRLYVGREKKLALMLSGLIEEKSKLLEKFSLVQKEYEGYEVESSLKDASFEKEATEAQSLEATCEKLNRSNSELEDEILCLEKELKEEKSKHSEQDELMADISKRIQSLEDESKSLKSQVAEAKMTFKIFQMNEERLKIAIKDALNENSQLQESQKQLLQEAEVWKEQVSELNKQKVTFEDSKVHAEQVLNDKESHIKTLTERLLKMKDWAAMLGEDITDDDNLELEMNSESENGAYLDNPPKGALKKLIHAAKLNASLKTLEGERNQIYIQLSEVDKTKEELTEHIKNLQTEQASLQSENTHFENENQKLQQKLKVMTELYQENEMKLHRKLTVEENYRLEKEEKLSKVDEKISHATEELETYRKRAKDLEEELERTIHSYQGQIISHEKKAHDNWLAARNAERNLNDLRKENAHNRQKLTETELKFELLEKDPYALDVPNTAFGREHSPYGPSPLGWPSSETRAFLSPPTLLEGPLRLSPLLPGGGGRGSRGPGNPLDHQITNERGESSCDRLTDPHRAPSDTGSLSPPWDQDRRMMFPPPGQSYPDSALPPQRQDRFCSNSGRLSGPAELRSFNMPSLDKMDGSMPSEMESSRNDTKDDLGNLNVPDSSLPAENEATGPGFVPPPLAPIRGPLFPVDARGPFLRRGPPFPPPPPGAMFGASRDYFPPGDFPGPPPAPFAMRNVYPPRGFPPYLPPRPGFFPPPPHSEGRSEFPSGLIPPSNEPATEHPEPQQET
# UniProt P52732, sequence (P52732 whole entry, looked up): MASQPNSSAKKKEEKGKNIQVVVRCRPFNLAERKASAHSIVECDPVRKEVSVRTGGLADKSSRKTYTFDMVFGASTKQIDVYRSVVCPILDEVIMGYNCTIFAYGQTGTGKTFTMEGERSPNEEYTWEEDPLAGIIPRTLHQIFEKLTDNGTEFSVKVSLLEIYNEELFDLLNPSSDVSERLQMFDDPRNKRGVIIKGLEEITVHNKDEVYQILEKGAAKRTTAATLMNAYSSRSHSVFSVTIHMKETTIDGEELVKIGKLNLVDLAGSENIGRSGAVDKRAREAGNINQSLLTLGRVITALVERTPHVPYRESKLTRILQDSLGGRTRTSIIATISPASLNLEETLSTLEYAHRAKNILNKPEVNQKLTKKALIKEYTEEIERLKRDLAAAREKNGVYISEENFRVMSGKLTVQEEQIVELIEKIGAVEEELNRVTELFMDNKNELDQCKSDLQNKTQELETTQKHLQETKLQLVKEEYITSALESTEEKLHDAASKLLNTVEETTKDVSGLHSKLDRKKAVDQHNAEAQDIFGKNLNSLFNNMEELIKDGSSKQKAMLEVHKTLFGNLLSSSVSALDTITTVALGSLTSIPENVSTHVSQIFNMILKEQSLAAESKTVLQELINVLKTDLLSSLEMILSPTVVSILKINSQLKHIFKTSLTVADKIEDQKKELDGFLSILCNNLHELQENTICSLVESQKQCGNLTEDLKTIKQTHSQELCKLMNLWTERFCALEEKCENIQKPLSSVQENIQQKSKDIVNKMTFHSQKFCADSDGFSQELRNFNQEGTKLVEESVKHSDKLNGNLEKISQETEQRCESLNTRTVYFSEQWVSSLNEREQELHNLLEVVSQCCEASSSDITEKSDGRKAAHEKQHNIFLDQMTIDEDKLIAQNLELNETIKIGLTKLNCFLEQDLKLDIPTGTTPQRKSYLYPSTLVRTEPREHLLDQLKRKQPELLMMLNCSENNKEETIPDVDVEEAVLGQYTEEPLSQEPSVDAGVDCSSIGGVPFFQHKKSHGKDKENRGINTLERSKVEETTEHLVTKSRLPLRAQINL
# UniProt Q08431, sequence (Q08431 whole entry, looked up): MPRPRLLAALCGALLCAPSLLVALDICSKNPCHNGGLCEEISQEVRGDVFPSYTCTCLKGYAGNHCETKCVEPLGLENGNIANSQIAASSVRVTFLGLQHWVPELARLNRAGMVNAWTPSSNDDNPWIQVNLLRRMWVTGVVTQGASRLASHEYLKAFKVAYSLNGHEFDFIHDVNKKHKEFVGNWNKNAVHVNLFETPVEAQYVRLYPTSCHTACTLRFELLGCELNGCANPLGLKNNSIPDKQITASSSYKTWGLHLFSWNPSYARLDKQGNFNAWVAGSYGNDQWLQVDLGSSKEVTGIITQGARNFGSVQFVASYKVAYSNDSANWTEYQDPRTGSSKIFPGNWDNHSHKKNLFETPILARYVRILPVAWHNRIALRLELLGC
# UniProt Q9C0E8, sequence (Q9C0E8 whole entry, looked up): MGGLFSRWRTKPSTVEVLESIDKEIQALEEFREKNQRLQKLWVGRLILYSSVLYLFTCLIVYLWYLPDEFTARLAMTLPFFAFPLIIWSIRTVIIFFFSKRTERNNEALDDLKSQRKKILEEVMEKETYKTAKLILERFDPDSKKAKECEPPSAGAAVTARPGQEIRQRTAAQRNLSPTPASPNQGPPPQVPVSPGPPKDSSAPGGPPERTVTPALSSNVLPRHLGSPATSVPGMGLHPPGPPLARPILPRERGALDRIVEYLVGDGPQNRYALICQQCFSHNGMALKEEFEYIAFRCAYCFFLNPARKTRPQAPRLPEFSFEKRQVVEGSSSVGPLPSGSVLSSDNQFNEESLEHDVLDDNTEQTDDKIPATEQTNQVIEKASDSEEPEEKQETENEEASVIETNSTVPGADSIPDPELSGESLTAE
Target,log2 fold change [1],log2 fold change (crizotinib),log2 fold change [2],log2 fold change [3],log2 fold change (duvelisib),log2 fold change (gandotinib),log2 fold change (tozasertib),log2 fold change [4],log2 fold change (doramapimod),log2 fold change (ispinesib),log2 fold change (bafetinib),log2 fold change [5],log2 fold change (nilotinib),log2 fold change [6],log2 fold change (dasatinib),log2 fold change [7],log2 fold change [8],log2 fold change [9],log2 fold change (tipifarnib),log2 fold change (mubritinib)
LPCAT3 (UniProt Q6P1A2),0.091,-0.121,0.171,0.006,-0.035,-0.167,-0.027,0.027,-0.042,-0.696 (active),0.108,0.063,0.044,0,0.051,0.363 (active),0.153,-0.015,-0.216,0.034
KIF11 (UniProt P52732),0.034,-0.091,-0.029,0.207,-0.007,-0.018,0.12,0.19,0.13,0.761 (active),0.043,0.044,-0.057,-0.031,-0.075,0.088,-0.06,-0.002,-0.078,-0.025
JAK3 (UniProt P52333),0.001,0.048,0.142,-0.062,0.133,-0.132,0.032,0.135,-0.071,0.087,-0.013,-0.056,-0.01,0.082,-0.028,-0.02,-0.019,0.044,0.052,-0.061
ILK (UniProt Q13418),0.054,0.038,-0.001,0.046,0.081,-0.039,-0.105,-0.046,-0.023,-0.153,-0.038,-0.012,0.122,-0.024,-0.07,-0.002,0.027,0.005,-0.023,0.048
MIA2 (UniProt Q96PC5),0.001,0.015,0.006,-0.059,-0.077,-0.034,0.09,0.044,-0.01,0.011,-0.068,-0.029,-0.002,-0.048,-0.051,-0.038,-0.058,0.041,0.029,-0.046
LNPK (UniProt Q9C0E8),-0.016,0.077,0.007,-0.036,-0.017,-0.022,0.002,-0.085,-0.044,0.022,-0.081,-0.035,-0.001,-0.009,0.052,-0.007,0.025,0.011,0.054,0.072
LEMD3 (UniProt Q9Y2U8),0.072,-0.12,-0.084,-0.016,-0.003,0.006,-0.015,0.114,-0.002,-0.095,-0.171,-0.114,-0.127,-0.026,-0.106,0.037,0.163,0.049,-0.008,0.001
LRPPRC (UniProt P42704),0.025,-0.822,0.154,0.065,0.059,-0.175,0.213,0.481,-0.172,-0.416,-0.053,0.117,-0.14,-0.721,-0.732,0.016,0.236,0.24,-0.656,-0.161
KIF3A (UniProt Q9Y496),0.049,-0.239,-0.01,0.143,0.048,-0.024,0.009,-0.029,0.003,0.044,0.022,-0.047,-0.128,0.054,-0.068,0.093,0.025,-0.043,-0.031,0.018
MAST4 (UniProt O15021),-0.041,-0.188,0.064,-0.114,0.091,-0.301,-0.03,0.053,-0.088,0.007,-0.029,0.034,-0.073,-0.757 (active),-0.112,-0.004,0.131,0.09,-0.087,-0.003
MFN1 (UniProt Q8IWA4),0.031,-0.026,0.027,-0.063,0.037,0.025,-0.063,0.039,0.02,-0.207,-0.114,-0.034,-0.005,-0.05,-0.054,0.02,0.032,-0.019,0.123,-0.01
MFGE8 (UniProt Q08431),0.063,0.04,-0.129,0.087,-0.052,-0.015,0.085,0.057,0.046,-0.122,0.024,0.002,0.168,0.008,0.049,-0.039,-0.057,-0.029,0.033,-0.096
IMMT isoform 4 (UniProt Q16891),0.017,-0.102,0.084,-0.012,0.019,-0.093,0.002,0,-0.014,-0.202,-0.119,0.018,-0.038,0.004,-0.019,0.003,0.015,0.018,-0.03,0.012
